PubChem BioAssay AID602252 (Broad Institute, 2012)
Screen size: about 300,000 compounds; about 2,700 (0.9%) were called active. The sample as a whole holds a higher share of actives than the screen did. Values without a mark were called inactive.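 Rule for the calls: active = mean inhibition of at least 30% with at least half of replicates also reaching 30%; inconclusive = no clear call, values can overlap the other calls; inactive = the rest.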

target: Golgi-associated PDZ and coiled-coil motif-containing protein (Homo sapiens) (UniProt Q9HD26); assay: blockade of CAL PDZ-reporter peptide interaction – biochemical, fluorescence polarization, untagged CAL PDZ, HTS, primary screen (AID 602252); settings: purified CAL PDZ, TMR-peptide fluorescence polarization, 1 h; at 24.9 µM; hits give high values;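 note: 0% = DMSO neutral control and 100% = excess unlabeled competitor peptide PRC23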

Question: Which inhibition does the source give for `CC(=O)Oc1ccc(OC(C)=O)c2c1C1C=CC2CC1` here?
Answer: 3.2%

Question: Which inhibition does the source give for `Cc1ccc(S(=O)(=O)N(C)c2ccc(OCC(=O)NC3=NCCS3)cc2)cc1` here?
Answer: -1.61%

Question: For `O=C1OCC2=C1C(c1ccc(Cl)cc1)c1cc3c(cc1O2)OCO3` (stereo not given), which inhibition is on record?
Answer: 7.51%

Question: Which inhibition does the source give for `COc1cccc(NC(=O)c2ccccc2N(Cc2ccccc2)S(C)(=O)=O)c1` here?
Answer: 44.6% (active)

Question: How did the inhibition turn out when `CCN(CC(=O)NCc1ccc(Cl)cc1)C(=O)CSc1ccccc1` was run?
Answer: 62.6% (active)

Question: How did the inhibition turn out when `CN1CCN(C(=O)c2ccc(-c3ccc(Br)cc3)o2)CC1` was run?
Answer: -4.62%

Question: How did the inhibition turn out when `Cc1[nH]n(-c2ccccc2)c(=O)c1N=Nc1ccccc1C(=O)N1CCCCC1` was run?
Answer: -3.5%

Question: With `O=C1CN(C(=O)COC(=O)/C=C/c2ccc(F)cc2)c2ccccc2N1` as the compound, how does the inhibition read?
Answer: -2.46%

Question: Which inhibition does the source give for `COc1ccccc1N1CCN(S(=O)(=O)c2ccc(Cl)cc2)CC1` here?
Answer: -4.05%

Question: How did the inhibition turn out when `CCN(CC)C(=O)[C@H]1C[C@H](CC(=O)NCC23CC4CC(CC(C4)C2)C3)C(=O)N2CCc3c([nH]c4cc(CCC(=O)N(C)C)ccc34)[C@]12C` was run?
Answer: -1.84%

Question: Which inhibition does the source give for `O=S(=O)(Cc1ccc(Cl)cc1Cl)c1ccc(Cl)cc1` here?
Answer: -1.54%

Question: How did the inhibition turn out when `C/C(=C\c1ccco1)CN1CCC(N2CCC(C(=O)N3CCOCC3)CC2)CC1` was run?
Answer: 5.25%

Question: How did the inhibition turn out when `CCOc1ccc(S(=O)(=O)N2CCN(C(=O)c3oc4ccccc4c3C)CC2)cc1` was run?
Answer: 2.11%

Question: With `Nc1ncnc2c1ncn2[C@@H]1O[C@H](CNS(=O)(=O)c2ccc(-c3ccno3)s2)[C@@H](O)[C@H]1O` as the compound, how does the inhibition read?
Answer: -0.947%

Question: `COc1cccc(/C=C2/SC(=S)N(CC(=O)NC3C=CS(=O)(=O)C3)C2=O)c1` (stereo not given) was tested. Which inhibition did it give?
Answer: -6.25%

Question: With `CCOc1ccc(S(=O)(=O)Nc2nc3cc(OC)ccc3s2)cc1` as the compound, how does the inhibition read?
Answer: 1.2%

Question: `COc1cccc(CC(=O)Nc2nc(-c3ccc(OC)c(OC)c3)cs2)c1` was tested. Which inhibition did it give?
Answer: -0.162%

Question: How did the inhibition turn out when `COc1cc(N=Cc2c(O)c3ccccc3oc2=O)c(OC)cc1Cl` was run?
Answer: 36.3% (active)

Question: For `CN(O)C(=S)c1ccccc1`, which inhibition is on record?
Answer: -3.98%

Question: Which inhibition does the source give for `Cc1cc(C)c2c(-n3cccc3)c(C(=O)NNS(=O)(=O)c3ccc(F)cc3)sc2n1` here?
Answer: 44.4% (active)

Question: With `COc1ccccc1N(CCOc1ccccc1)S(=O)(=O)c1ccccc1` as the compound, how does the inhibition read?
Answer: 71% (active)

Question: For `O=C(CSC(=S)N1CCCCC1)c1c(F)cccc1F`, which inhibition is on record?
Answer: 79.2% (active)

Question: For `N#CCCN1CCN(S(=O)(=O)c2ccc(S(=O)(=O)NC3CCCCC3)cc2)CC1`, which inhibition is on record?
Answer: 49.3% (active)

Question: `NS(=O)(=O)c1ccc(CNC(=O)c2cccc(S(=O)(=O)N3CCc4ccccc43)c2)cc1` was tested. Which inhibition did it give?
Answer: -0.134%

Question: `Cc1ccc(S(=O)(=O)NC2CCCCCC2)cc1` was tested. Which inhibition did it give?
Answer: 0.011%

Question: `Cc1cc(C)c(C#N)c(N2CCC(C(N)=O)CC2)n1` was tested. Which inhibition did it give?
Answer: 47.5% (active)

Question: `Cc1ccc2[nH]cc(CCNC(=O)c3ccc([N+](=O)[O-])cc3)c2c1` was tested. Which inhibition did it give?
Answer: -3.1%

Question: With `Cc1cc(N/N=C/c2ccccc2F)c2ccccc2n1` as the compound, how does the inhibition read?
Answer: 30.5% (active)

Question: `CSCCC(NC(=O)c1ccccc1)C(=O)N1CCCCCCC1` (stereo not given) was tested. Which inhibition did it give?
Answer: -1.09%

Question: For `O=C(COC(=O)c1ccccn1)NNC(=O)c1ccc(Br)cc1`, which inhibition is on record?
Answer: -0.344%

Question: For `COc1cccc(-n2c(SCC(=O)NC3CCS(=O)(=O)C3)nc3ccccc3c2=O)c1` (stereo not given), which inhibition is on record?
Answer: -4.98%

Question: `CCCC(O)(c1ccccc1)C(c1ccccc1)c1ccccn1` (stereo not given) was tested. Which inhibition did it give?
Answer: -2.63%

Question: `CCOC(=O)c1ccccc1OC(=O)Oc1ccccc1C(=O)OCC` was tested. Which inhibition did it give?
Answer: 1.49%

Question: `COc1ccc(CC(=O)N[C@@H]2c3cc(OC)c(OC)cc3C[C@H]2OCc2ccccc2)cc1` was tested. Which inhibition did it give?
Answer: -0.172%

Question: `O=C(C[C@H]1C/C=C\C[C@@H](NC(=O)OCC2c3ccccc3-c3ccccc32)C(=O)O[C@@H](c2ccccc2)CNC1=O)N[C@H](CO)Cc1ccccc1` was tested. Which inhibition did it give?
Answer: 3.89%

Question: For `Cc1ccc(N=Cc2c(O)cc(C)oc2=O)c(C)c1`, which inhibition is on record?
Answer: -1.38%

Question: How did the inhibition turn out when `CC1(C)C(=O)CCC2(C)C1=CCC1C2C(=O)CC2(C)C1CCC2(O)C(=O)CO` (stereo not given) was run?
Answer: -4.84%

Question: For `O=C(O)c1ccc([N+](=O)[O-])cc1Sc1ccsc1`, which inhibition is on record?
Answer: -2.87%

Question: For `Cn1c(CCN2CCCCCC2)nc2cc(NC(=O)Nc3ccccc3)ccc21`, which inhibition is on record?
Answer: 49.1% (active)

Question: With `Fc1ccc2cnc(-c3ccccc3)cc2c1` as the compound, how does the inhibition read?
Answer: -0.668%

Question: Which inhibition does the source give for `CCc1ccc(OC(C)C(=O)Nc2ccc(S(=O)(=O)Nc3cc(C)on3)cc2)cc1` (stereo not given) here?
Answer: -5.02%

Question: For `CCN1C[C@@H]2[C@@H]3C(=O)N(C)C(=O)[C@@H]3[C@](C)(C1=O)N2C(=O)c1ccccc1`, which inhibition is on record?
Answer: -2.56%

Question: For `O=C1/C(=C\c2ccc([N+](=O)[O-])cc2)CS(=O)(=O)C/C1=C/c1ccc([N+](=O)[O-])cc1`, which inhibition is on record?
Answer: -4.54%

Question: `CCCCN(C(=O)CSCc1ccc(C)cc1)c1c(N)n(Cc2ccccc2)c(=O)[nH]c1=O` was tested. Which inhibition did it give?
Answer: -2.71%

Question: With `CCC1([N+](=O)[O-])COC(c2ccc(C(C)C)cc2)OC1` (stereo not given) as the compound, how does the inhibition read?
Answer: 2.08%

Question: `Cc1c(C(N)=O)sc2ncn(CCOc3ccccc3)c(=O)c12` was tested. Which inhibition did it give?
Answer: 40.6% (active)

Question: For `CCOc1ccc(NC(=O)CN(C)CC(=O)Nc2cccc(Cl)c2C)cc1OCC`, which inhibition is on record?
Answer: -7.09%

Question: For `CC(C)NC(=S)N1CCN(C(c2ccccc2)c2ccccc2)CC1`, which inhibition is on record?
Answer: -1.91%

Question: How did the inhibition turn out when `CN(Cc1ccccn1)Cc1nc(-c2ccc(Cl)cc2)no1` was run?
Answer: -1.29%

Question: Which inhibition does the source give for `COc1ccc(-c2ccc(CCC(=O)O)n2-c2ccc(O)cc2)cc1` here?
Answer: -0.609%

Question: With `O=C(NCCc1ccccc1)c1cccc(NC(=O)c2ccccc2)c1` as the compound, how does the inhibition read?
Answer: -3.44%

Question: `CCCCNC(=O)C(C)N(CCN(C)C)C(=O)CCCCCN1C(=O)NC(c2ccc(Cl)cc2)C(C(=O)OCc2ccccc2)=C1C` (stereo not given) was tested. Which inhibition did it give?
Answer: -7.11%

Question: `CN(C(=O)C1CCOC1)c1nnc(-c2cccnc2)s1` (stereo not given) was tested. Which inhibition did it give?
Answer: 5.89%

Question: For `COc1ccc(C)cc1NC(=O)CSc1nnc(CC(=O)Nc2ccccc2F)n1C`, which inhibition is on record?
Answer: -5.79%

Question: `O=C(O)c1cccc(S(=O)(=O)Nc2ccc(O)cc2Sc2nc3ccccc3s2)c1` was tested. Which inhibition did it give?
Answer: -1.01%
